The text below walks through data of PubChem BioAssay (NCI).

The panel holds about 83,000 compounds, 20% with a hit somewhere; the sample as a whole holds those more often.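 Method: cells in 96-well plates; compound added at one concentration; 48 h incubation; percent growth measured; values under 10 scored active.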 Active and inactive are the calls of the source.

One assay concerns SW-620 colon. The experiment in a line: NCI-60 one-dose screen, 48 h (100 = growth as untreated, 0 = no growth, -100 = all killed). The settings on record: 10 µM.
For the compound `CCCOCC(O)CNCCN` (centres undefined), the growth was 98.9% (inactive).
The same measure, in the same setting: to `CCCC(C)c1ccc(OCCCCCCN2CCNCC2)cc1` (centres undefined) belongs -16.6% (active); to `Nc1cc(O)cc(O)c1`, 107% (inactive); to `Cc1cc(C(C)(C)CC(C)(C)C)ccc1OCCOCC[N+](C)(C)Cc1ccccc1`, -80.6% (active).
Same read-out and setting: next, `CC(C)c1[nH]nc2c(NCc3ccc(-c4ccccn4)cc3)nc(SCCN)nc12`: 5.99% (active); `CC(=O)c1c(O)cc2c3c1OC(C)(C)C1CCC(C)(CC31)O2` (centres undefined): 107% (inactive).
For `CN(C)CCCN1c2ccccc2Sc2ccc(C(F)(F)F)cc21`, the growth is 9.61% (active).
On the same count and under the same terms, next, `CNC(=O)c1cc(Oc2ccc(NC(=O)Nc3ccc(Cl)c(OC4CCCCC4)c3)c(F)c2)ccn1`: 62.9% (inactive); `O=C(Nc1cccc(F)c1)Nc1cccc(Cl)c1`: 74% (inactive); `CCN(CC)CC(O)CNc1ccnc2cc(Cl)c(Cl)cc12` (centres undefined): 97.3% (inactive).
As for `CCCCCCOc1ccc(/C=C/C(=O)c2ccc(B(O)O)cc2)cc1`, the growth was 96.8% (inactive).
As to `CC1(C)CC(OCCCC[P+](c2ccccc2)(c2ccccc2)c2ccccc2)CC(C)(C)N1O`, the growth is 2.74% (active).
For `Fc1cc(-c2ncc(-c3cc(F)c(F)c(F)c3)c(NC3CCCCCC3)n2)cc(F)c1F`, the growth is 96.9% (inactive).
Turning to `COc1c(C)c(C)c(OC)c2c1[nH]c(=O)c1c3cccnc3cn21`, the growth was 99.3% (inactive).
`CC1(C)CCc2cc(-c3ccn(S(=O)(=O)c4ccc(Cl)cc4)n3)ccc2O1`: the growth was 87.7% (inactive).
The same measure, in the same setting: to `O=C(NC1CCCC1)c1ccc(N2CCC(NCc3cccc(C(F)(F)F)c3)CC2)cc1` belongs 97% (inactive); to `CC1=CC2OC34COC3CC(OC(=O)C(F)(F)F)C4(C)C2(C)CC1` (centres undefined), 103% (inactive); to `CCCCOCCOCCOCc1cc2c(cc1Br)OCO2`, 100% (inactive).
Still for that read-out and setting: to `CCCCCCCCCCN=C(c1ccc(N(C)C)cc1)c1ccc(N(C)C)cc1` belongs 16.8% (inactive); to `COc1cccc2c1C(=O)c1c(O)c3c(c(O)c1C2=O)C[C@@](O)(C(=O)COC(=O)c1cccnc1)C[C@@H]3OC1CC(N)C(O)C(C)O1` (some centres undefined), 3.34% (active).
`COc1ccc(/C(=C/c2cc(OC)c(OC)cc2[N+](=O)[O-])C(=O)O)cc1`: the growth was 105% (inactive).
In the case of `Nc1ccccc1NC(=O)CCCCCCC(=O)Nc1ccc2c(c1)/C(=C/c1ccc[nH]1)C(=O)N2`, the growth was 47.4% (inactive).
For the compound `CCOC(=O)c1c(C)n(-c2ccc(Cl)cc2)c2ccc(OC(=O)/C=C/c3ccccc3)cc12`, the growth is 67% (inactive).
As to `Cc1nnc2c3nnc(-c4ccc(Cl)cc4)n3c3ccccc3n12`, the growth was 106% (inactive).
Regarding `CCOc1ccc2c(c1)CC[C@@H]1[C@@H]2CC[C@]2(C)[C@@H](O)[C@@H](O)C[C@@H]12`, the growth was 95.9% (inactive).
Still for that read-out and setting: to `COC(=O)[C@]12CC[C@@H](C)[C@H](C)[C@@H]1C1=CC[C@@H]3[C@@]4(C)CC(=O)[C@H](O)[C@@](C)(CO)[C@@H]4C(=O)C[C@@]3(C)[C@]1(C)CC2` belongs 1.83% (active).
As to `CCCCn1c(=O)[nH]c2c(c1=O)C(c1ccc(Cl)cc1)c1c([nH]c(=O)n(CCCC)c1=O)N2`, the growth is 101% (inactive).
Still for that read-out and setting: to `CCC(CCNc1cc(OC)cc2cccnc12)CN1C(=O)c2ccccc2C1=O` (centres undefined) belongs 135% (inactive); to `COc1ccc(C(=O)c2sc3nc(-c4cccs4)ccc3c2N)cc1OC`, 45.4% (inactive); to `O=C/C=C/c1ccc([N+](=O)[O-])cc1Cl`, 90% (inactive).
The same measure, in the same setting: to `C/C(=N\NC(=O)c1sc(=S)n(C)c1N)c1cc2ccccc2o1` belongs 81.3% (inactive); to `CC(=O)OC1Oc2ccccc2-c2oc(=O)c(-c3ccc(F)cc3)cc21` (centres undefined), 12.8% (inactive); to `COc1ccc(Nc2nc(NCc3ccccc3)c3ccccc3n2)cc1`, 68.2% (inactive).
Regarding `CCOC(=O)c1c(O)c2cc(-c3ccccc3)nc(OCC)c2c(=O)n1C`, the growth was 104% (inactive).
Still for that read-out and setting: to `COc1ccc(-c2nnc(SCC(=O)c3ccccc3)o2)cc1` belongs 102% (inactive); to `CC(=O)Oc1c(C)c(C)c2c(c1C)CCC(C)(CC(=O)OCCCCCCCCCCC[P+](c1ccccc1)(c1ccccc1)c1ccccc1)O2` (centres undefined), -68.2% (active); to `Cc1ccccc1[P+](Cc1ccccc1)(c1ccccc1)c1ccccc1`, 30% (inactive).

The next assay has as its system MCF7 breast. Described as above. The settings on record: 10 µM.
With `CCCOCC(O)CNCCN` (centres undefined), the growth was 97.4% (inactive).
With `CCCC(C)c1ccc(OCCCCCCN2CCNCC2)cc1` (centres undefined), the growth was -23.2% (active).
For the compound `Nc1cc(O)cc(O)c1`, the growth is 98.3% (inactive).
Consider `Cc1cc(C(C)(C)CC(C)(C)C)ccc1OCCOCC[N+](C)(C)Cc1ccccc1`, for which the growth is -90.7% (active).
Same read-out and setting: next, `CC(C)c1[nH]nc2c(NCc3ccc(-c4ccccn4)cc3)nc(SCCN)nc12`: 1.59% (active); `CC(=O)c1c(O)cc2c3c1OC(C)(C)C1CCC(C)(CC31)O2` (centres undefined): 119% (inactive); `CN(C)CCCN1c2ccccc2Sc2ccc(C(F)(F)F)cc21`: -39.7% (active).
`CNC(=O)c1cc(Oc2ccc(NC(=O)Nc3ccc(Cl)c(OC4CCCCC4)c3)c(F)c2)ccn1`: the growth is 27.8% (inactive).
Same read-out and setting: next, `O=C(Nc1cccc(F)c1)Nc1cccc(Cl)c1`: 87.8% (inactive); `CCN(CC)CC(O)CNc1ccnc2cc(Cl)c(Cl)cc12` (centres undefined): 79.5% (inactive).
Still for that read-out and setting: to `CCCCCCOc1ccc(/C=C/C(=O)c2ccc(B(O)O)cc2)cc1` belongs 57.5% (inactive); to `CC1(C)CC(OCCCC[P+](c2ccccc2)(c2ccccc2)c2ccccc2)CC(C)(C)N1O`, -1.61% (active); to `Fc1cc(-c2ncc(-c3cc(F)c(F)c(F)c3)c(NC3CCCCCC3)n2)cc(F)c1F`, 90.8% (inactive).
Turning to `COc1c(C)c(C)c(OC)c2c1[nH]c(=O)c1c3cccnc3cn21`, the growth is 88.5% (inactive).
Same read-out and setting: to `CC1(C)CCc2cc(-c3ccn(S(=O)(=O)c4ccc(Cl)cc4)n3)ccc2O1` belongs 71.3% (inactive).
On to `O=C(NC1CCCC1)c1ccc(N2CCC(NCc3cccc(C(F)(F)F)c3)CC2)cc1`, for which the growth is 95.8% (inactive).
Same read-out and setting: next, `CC1=CC2OC34COC3CC(OC(=O)C(F)(F)F)C4(C)C2(C)CC1` (centres undefined): 93.7% (inactive).
Still for that read-out and setting: to `CCCCOCCOCCOCc1cc2c(cc1Br)OCO2` belongs 90.2% (inactive); to `CCCCCCCCCCN=C(c1ccc(N(C)C)cc1)c1ccc(N(C)C)cc1`, 11.9% (inactive).
Regarding `COc1cccc2c1C(=O)c1c(O)c3c(c(O)c1C2=O)C[C@@](O)(C(=O)COC(=O)c1cccnc1)C[C@@H]3OC1CC(N)C(O)C(C)O1` (some centres undefined), the growth was 4.11% (active).
Regarding `COc1ccc(/C(=C/c2cc(OC)c(OC)cc2[N+](=O)[O-])C(=O)O)cc1`, the growth is 105% (inactive).
Same read-out and setting: to `Nc1ccccc1NC(=O)CCCCCCC(=O)Nc1ccc2c(c1)/C(=C/c1ccc[nH]1)C(=O)N2` belongs 15.9% (inactive); to `CCOC(=O)c1c(C)n(-c2ccc(Cl)cc2)c2ccc(OC(=O)/C=C/c3ccccc3)cc12`, 59.6% (inactive).
For `Cc1nnc2c3nnc(-c4ccc(Cl)cc4)n3c3ccccc3n12`, the growth is 101% (inactive).
For the compound `CCOc1ccc2c(c1)CC[C@@H]1[C@@H]2CC[C@]2(C)[C@@H](O)[C@@H](O)C[C@@H]12`, the growth was 111% (inactive).
Still for that read-out and setting: next, `COC(=O)[C@]12CC[C@@H](C)[C@H](C)[C@@H]1C1=CC[C@@H]3[C@@]4(C)CC(=O)[C@H](O)[C@@](C)(CO)[C@@H]4C(=O)C[C@@]3(C)[C@]1(C)CC2`: -13.4% (active); `CCCCn1c(=O)[nH]c2c(c1=O)C(c1ccc(Cl)cc1)c1c([nH]c(=O)n(CCCC)c1=O)N2`: 88.2% (inactive).
Same read-out and setting: to `CCC(CCNc1cc(OC)cc2cccnc12)CN1C(=O)c2ccccc2C1=O` (centres undefined) belongs 31.1% (inactive).
Same read-out and setting: to `COc1ccc(C(=O)c2sc3nc(-c4cccs4)ccc3c2N)cc1OC` belongs 24.7% (inactive); to `O=C/C=C/c1ccc([N+](=O)[O-])cc1Cl`, 62.8% (inactive); to `C/C(=N\NC(=O)c1sc(=S)n(C)c1N)c1cc2ccccc2o1`, 34.8% (inactive).
With `Cc1ccc(-c2cc(C(=O)Nc3ccc(S(=O)(=O)N4CCCCC4)cc3)[nH]n2)c(O)c1`, the growth was 46.8% (inactive).
Still for that read-out and setting: to `CC(=O)OC1Oc2ccccc2-c2oc(=O)c(-c3ccc(F)cc3)cc21` (centres undefined) belongs 63.2% (inactive); to `COc1ccc(Nc2nc(NCc3ccccc3)c3ccccc3n2)cc1`, 67.4% (inactive); to `CCOC(=O)c1c(O)c2cc(-c3ccccc3)nc(OCC)c2c(=O)n1C`, 93.8% (inactive).
Regarding `CC(=O)Oc1c(C)c(C)c2c(c1C)CCC(C)(CC(=O)OCCCCCCCCCCC[P+](c1ccccc1)(c1ccccc1)c1ccccc1)O2` (centres undefined), the growth was -87.2% (active).
On to `Cc1ccccc1[P+](Cc1ccccc1)(c1ccccc1)c1ccccc1`, for which the growth was 10.4% (inactive).
